From PubChem
HCV inh: inhibitors of hepatitis C virus infection; Potency, µM (titrated, usually from 41.8 µM), without a hit: at the top dose activity change, negative = inhibition, hits mostly inhibitors; AID 651820; Huh7.5.1 HCVcc-Cre infection, luciferase reporter, 44 h; actives 3.4% (n = 340,000); active = well fitted inhibition curve with a large enough effect; inconclusive = small, poorly fitted or top-dose-only effect, or another doubt; inactive = no such curve, though single readings can be large or run the other way
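Seed cells (1,000/well) for 4 h; treat with compound and infect with HCVcc-Cre, moi about 0.5. Incubate 44 h, then detect luciferase activity.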
Vaccinia mCherry: vaccinia inhibition (mCherry reporter). AID 720579. Vaccinia virus mCherry reporter infection, fluorescence. Potency, µM (highest dose often 36.5 µM), inactives show at the highest dose activity change, negative = inhibition, most hits filed as inhibitors. actives 0.63% (n = 310,000); calls by dose curve; tested in A549 cells; also: nearly all actives have a fitted effect of over 35% in size
Vaccinia Venus: vaccinia inhibition (Venus reporter); Potency, µM (series often up to 36.5 µM), inactives show top-dose activity change, negative = inhibition, most hits filed as inhibitors; actives 0.46% (n = 330,000); Vaccinia virus Venus reporter expression, fluorescence; calls by dose curve; tested in A549 cells; also: nearly all actives have a fitted effect of over 30% in size
Active calls of the source: *; i = inactive; ? = inconclusive; / = not tested or not shown. This is a sample that favours compounds with a hit; in the whole collection about 3.3% have one here. % is scaled to controls: 0 for no effect and ±100 for the full control effect; potency is read from the fitted curve at half-maximal effect.

SMILES	HCV inh	Vaccinia mCherry	Vaccinia Venus
COc1ccc(CN(C)CC(O)COc2ccc(-c3ccccc3)cc2)cc1OC (stereo not drawn)	7.1µM*	i	-26%
CC(C)COc1ccc(C(=O)Nc2sc3c(c2C(=O)O)CC(C)(C)OC3)cc1	10µM*	?	-22%
Clc1ccc(-c2nc(N3CCCCC3)nc3ccccc23)cc1	-6%	-21%	-29%
CCc1ccc(NC(=O)CC2C(=O)N(c3cccc(C)c3)C(=O)N2Cc2cccs2)cc1 (stereo not drawn)	/	-14%	-18%
CC(C)(C)c1ccc(C(=O)N2CCN(c3nc4ccccc4o3)CC2)cc1	10µM*	i	-18%
CCOc1cccc(C2C=C(c3ccc4c(c3)OCO4)NC(c3ccc(Cl)cc3)N2)c1O (stereo not drawn)	/	-9%	-21%
O=C(Cn1cc(SCc2ccccc2F)c2ccccc21)N1CCCCC1	/	-3%	-9%
COc1cc(=O)n2c(c1C(=O)N(C)Cc1ccsc1)CCN(Cc1cnn(C)c1C)CC2	/	i	-7%
Cc1ncc(CNC(=O)N(CCCl)N=O)c(N)n1	2.8µM*	-5%	-15%
CCOC(=O)c1c(NC(=O)c2cccs2)sc2c1CC(C)(C)OC2	7.9µM*	/	2%
Nc1nc(Nc2ccccc2)nc2c1ncn2[C@@H]1O[C@H](CO)[C@@H](O)[C@H]1O	2µM*	-12%	-3%
CN(c1ccccc1)c1nc(N)c([N+](=O)[O-])c(Nc2ccccc2)n1	5.6µM*	/	/
O=C(NC(=S)Nc1cc(-c2nc3ccccc3[nH]2)ccc1Cl)c1ccc2c(c1)OCO2	?	-26%	-21%
COc1cc(C(=O)NC(c2ccccc2)c2ccccc2)cc(Cl)c1OC	5%	-14%	-5%
CC1CN(S(=O)(=O)c2cccc(C(=O)NCc3ccco3)c2)CC(C)O1 (stereo not drawn)	10%	/	/
COc1ccc(CN(C)CC(O)COC(c2ccc(OC)cc2)c2ccc(OC)cc2)cc1 (stereo not drawn)	?	-1%	-21%
COc1ccccc1-c1ccnc(-n2ncc(C(=O)N(C)C(C)c3nc(C)cs3)c2C2CC2)n1 (stereo not drawn)	/	-12%	-7%
CC(=O)c1ccc(Nc2nc(C(C)N)cs2)cc1 (stereo not drawn)	/	33%	1%
Cc1cc(NC(=O)c2ccc3c(c2)OCO3)ccc1NC(=O)c1ccccc1	?	-28%	-18%
Cc1nc(Sc2nnnn2C2CC2)c2c(-c3ccccc3)csc2n1	/	?	-28%
O=C(COc1ccccc1)Nc1cccc(S(=O)(=O)N2CCCC2)c1	-26%	i	-15%
O=C(CN1C(=O)NC2(CCCCCC2)C1=O)NCc1ccc(Cl)cc1	-23%	-25%	-19%
CC(=O)c1cccc(NC(=O)CCS(=O)(=O)c2ccc(Br)s2)c1	-4%	0%	-10%
COc1ccccc1/C=C/C(=O)NCC(=O)N/N=C/c1cc(Br)ccc1OC	?	/	-20%
O=C(CNC(=O)c1ccc(F)cc1)N/N=C/c1cc(Br)ccc1OC(=O)/C=C/c1ccco1	10µM*	?	10%
SMILES	HCV inh	Vaccinia mCherry	Vaccinia Venus
O=C(COc1ccccc1[N+](=O)[O-])Nc1cccc(S(=O)(=O)N2CCCC2)c1	?	-7%	-20%
Nc1ncnc2c1ncn2[C@@H]1O[C@H](CNCc2ccc(OCc3ccccc3)cc2)[C@@H](O)[C@H]1O	4µM*	i	-15%
COc1ccc(C(=O)NCC(=O)N/N=C/c2ccco2)cc1OC	-5%	-8%	5%
COc1ccc(NC(=O)Cn2c(=O)oc3cc(S(=O)(=O)N4CCCCCC4)ccc32)cc1OC	/	-19%	-20%
O=C(CCS(=O)(=O)c1ccc(Br)s1)Nc1cc(C(F)(F)F)cc(C(F)(F)F)c1	/	13µM*	?
CN(Cc1ccc(OCC(O)CN(C)Cc2ccccc2)cc1)Cc1nccn1C (stereo not drawn)	-9%	/	/
CCC(OCC(O)CN1CCN(CCN2C(=O)c3cccc4cccc(c34)C2=O)CC1)c1ccccc1 (stereo not drawn)	7.9µM*	?	?
CC(=O)c1ccccc1NC(=O)COC(=O)c1cc(C)oc1C	-13%	/	/
CC(=O)Nc1cccc(OCC(=O)Nc2cccc(S(=O)(=O)N3CCCC3)c2)c1	?	i	-13%
COc1ccc2c(c1)c1nnc(SCCN3CCOCC3)nc1n2C	/	-8%	-11%
N=c1sccn1CC(=O)Nc1cccc(S(=O)(=O)N2CCCCCC2)c1	10µM*	/	/
Nc1ncnc2c1ncn2C1O[C@H](CO)[C@@H](O)[C@@H]1O (stereo partly drawn)	-27%	-22%	-15%
CCOC(=O)Cc1csc(NC(=O)/C=C/c2ccccc2Cl)n1	?	-2%	-23%
